ALOX12 inhib – qHTS Assay for Inhibitors of 12-hLO (12-human lipoxygenase); Polyunsaturated fatty acid lipoxygenase ALOX12 (Homo sapiens), P18054; actives 0.12% (n = 150,000); purified 12-hLO, xylenol orange hydroperoxide absorbance; Potency, µM (highest dose often 57.1 µM), for inactives: top-dose activity change, negative = inhibition, actives largely listed as inhibitors; also: potency is read from the fitted curve at half-maximal effect; nearly all actives have a fitted effect of over 55% in size
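Lipoxygenase turnover measured by absorbance at 573 and 405 nm after Fe-XO development. Human 12hLO 150 nM, arachidonate 40 uM, pH 7.0 Hepes buffer with detergent; 15 min compound preincubation, 30 min reaction.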
ALDH1A1 block – qHTS Assay for Inhibitors of Aldehyde Dehydrogenase 1 (ALDH1A1); Purified ALDH1A1, NADH fluorescence, propionaldehyde substrate; Potency, µM (titrated, usually from 75.3 µM), for the others: top-dose activity, negative = inhibition, usual class: inhibitors; actives 7.3% (n = 220,000); AID 1030, 2008; active = well fitted inhibition curve with a large enough effect, not every such curve was filed as active; inconclusive = small, poorly fitted or top-dose-only effect, or another doubt; inactive = no such curve, though single readings can be large or run the other way;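 also: potency is read from the fitted curve at half-maximal effect; plate controls were no enzyme wells and a reference inhibitor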
Target sequence (P00352 whole entry, looked up): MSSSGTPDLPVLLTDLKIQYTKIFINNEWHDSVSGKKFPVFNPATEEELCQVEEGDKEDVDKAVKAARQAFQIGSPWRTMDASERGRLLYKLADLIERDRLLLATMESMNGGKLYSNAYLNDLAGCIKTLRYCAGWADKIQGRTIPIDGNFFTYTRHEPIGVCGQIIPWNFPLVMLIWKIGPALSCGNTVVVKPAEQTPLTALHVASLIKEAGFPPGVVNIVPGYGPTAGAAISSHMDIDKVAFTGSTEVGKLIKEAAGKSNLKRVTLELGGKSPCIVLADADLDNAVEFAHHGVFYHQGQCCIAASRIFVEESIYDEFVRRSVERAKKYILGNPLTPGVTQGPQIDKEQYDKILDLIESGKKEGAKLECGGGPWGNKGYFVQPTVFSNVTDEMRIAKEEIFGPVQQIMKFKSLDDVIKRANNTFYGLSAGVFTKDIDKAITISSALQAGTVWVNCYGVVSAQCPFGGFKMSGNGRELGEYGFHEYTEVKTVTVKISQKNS
HPGD block – qHTS Assay for Inhibitors of HPGD (15-Hydroxyprostaglandin Dehydrogenase). Potency, µM, for the others: top-dose activity change, negative = inhibition, most hits filed as inhibitors. AID 894, 2007. purified HPGD, NADH fluorescence kinetic, PGE2 substrate. actives 4.3% (n = 150,000); active = well fitted inhibition curve with a large enough effect, not every such curve was filed as active; inconclusive = small, poorly fitted or top-dose-only effect, or another doubt; inactive = no such curve, though single readings can be large or run the other way; also: potency is read from the fitted curve at half-maximal effect
Target sequence (P15428 whole entry, looked up): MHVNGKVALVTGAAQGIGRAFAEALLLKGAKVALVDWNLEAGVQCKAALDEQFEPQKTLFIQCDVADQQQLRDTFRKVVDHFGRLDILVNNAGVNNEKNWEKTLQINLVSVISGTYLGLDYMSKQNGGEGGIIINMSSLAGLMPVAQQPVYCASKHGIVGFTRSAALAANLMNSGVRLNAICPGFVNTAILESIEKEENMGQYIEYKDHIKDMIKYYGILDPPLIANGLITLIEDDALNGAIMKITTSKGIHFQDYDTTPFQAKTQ
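NADH formation kinetics: reaction with 30 uM PGE2 and 1 mM NAD+ (final), 20 nM enzyme, Tris-HCl pH 8 with Tween 20, after 15 min compound preincubation at room temperature. Fluorescence change, last versus first of five reads.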
GLA spleen mod – qHTS Assay for Inhibitors and Activators of Human alpha-Galactosidase From Spleen Homogenate | Alpha-galactosidase A (Homo sapiens), P06280 | human spleen homogenate, 4MU-alpha-Gal fluorescence, 40 min | Potency, µM (top dose mostly 80 µM), inactives show top-dose activity change, negative = inhibition, hits mostly inhibitors | actives 0.008% (n = 240,000);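 also: potency is read from the fitted curve at half-maximal effect; 0% = enzyme with vehicle and -100% = no enzyme basal signal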
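Inhibition or activation of alpha-galactosidase in human spleen homogenate is scored by 4-MU fluorescence after 40 min at 37C, pH 5.0, with 1 mM substrate. AC50s come from concentration-response fitted to the Hill equation.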
GLA inh pH 4.5 – qHTS Assay for Inhibitors of Human alpha-Galactosidase at pH 4.5; Alpha-galactosidase A (Homo sapiens), P06280; purified enzyme, 4-MU-alpha-Gal fluorescence, pH 4.5; activity change, negative = inhibition, % at 105 µM; 230,000 tested, under 10 active; AID 1467, 2008;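 also: 0% = full activity with enzyme and -100% = basal without enzyme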
PNC assembly inh – High Content Assay for Compounds that inhibit the Assembly of the Perinucleolar Compartment; activity change (PNC), negative = inhibition, % at 10 µM; AID 2417, 2010; PC3M PTB-GFP, PNC prevalence imaging, 16 h; hits give low values; actives 3.1% (n = 140,000);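 active = readout at or below -70, meaning at least 70% loss of cells showing the perinucleolar compartment, a nuclear body marking cancer cells; inconclusive = readout between -30 and a set limit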;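 also: plate controls were DMSO wells for no effect and camptothecin positive control wells for full effect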
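PC3M cells stably expressing PTB-GFP, 750–1000 cells/well, treated 16 h at 37 °C with compound (23 nl of library stock), in duplicate. After paraformaldehyde fixation and Hoechst stain, imaged at 20x; PNC prevalence scored by image analysis.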
Numbers without * were called inactive; [ ] = dose if it differs, or a comment. An excerpt weighted towards active compounds, which were near 10% of everything screened. Unless noted, calls follow the shape of the dose curve; as a rule, active = well fitted curve in the direction sought with a large enough effect; inconclusive = small, poorly fitted or top-dose-only effect, or another doubt; inactive = no such curve, though single readings can be large; an effect the other way counts as inactive or inconclusive. Unless noted, % is scaled to controls: 0 for no effect and ±100 for the full control effect.

CC(=O)C(C)Oc1ccc(Cc2ncc(C(F)(F)F)cc2Cl)cc1 (stereo not drawn) was read as ALDH1A1 block -8.2%, GLA spleen mod 4.5% and GLA inh pH 4.5 -4.9.
Cc1cccc(CSc2nnc([C@@H]3CCCN3)o2)c1 was read as GLA spleen mod 1.8% and GLA inh pH 4.5 7.6.
For COc1ccc(-c2nnc3ccc(SC(C(C)=O)C(C)=O)nn23)cc1OC the results were ALOX12 inhib -25.2%, ALDH1A1 block -10.2%, HPGD block 14.1µM*, GLA spleen mod -13.3%, GLA inh pH 4.5 -1.4 and PNC assembly inh -10.9.
`CCC1CCCCN1CC(=O)Nc1cc(C)nn1-c1nc(C)cc(C)n1` (stereo not drawn) gave ALOX12 inhib 3.8%, ALDH1A1 block 14.1µM*, HPGD block -13.0%, GLA spleen mod -6.2%, GLA inh pH 4.5 -4.4 and PNC assembly inh inconclusive.
For COc1cccc(N=Nc2c(=O)[nH]n3c(=O)c4c([nH]c23)CCC4)c1 the results were ALOX12 inhib -5.0%, ALDH1A1 block -5.6%, HPGD block 14.1µM*, GLA spleen mod -5.4%, GLA inh pH 4.5 -3.2 and PNC assembly inh 31.3.
Screening O=C(Nc1ccccc1C(=O)N/N=C/c1ccncc1)c1ccccc1 returned ALDH1A1 block 0.0%, GLA spleen mod -3.7% and GLA inh pH 4.5 -3.8.
`CCOc1ccc(NC(=O)/C(=C\c2ccc(OC(C)=O)c(OC)c2)NC(C)=O)cc1` gave ALOX12 inhib 0.6%, ALDH1A1 block 10µM*, HPGD block -13.7%, GLA spleen mod 3.3%, GLA inh pH 4.5 2.5 and PNC assembly inh -12.7.
Screening O=C(NCC1CCCO1)c1ccc(C(=O)NCC2CCCO2)cc1 (stereo not drawn) returned ALOX12 inhib 1.5%, ALDH1A1 block 0.1%, HPGD block -10.3%, GLA spleen mod 7.6%, GLA inh pH 4.5 11.7 and PNC assembly inh 13.0.
Screening CCOC(=O)c1c(NC(=O)CSc2n[nH]c(-c3ccco3)n2)sc(C)c1C returned ALOX12 inhib -15.7%, ALDH1A1 block -13.4%, HPGD block 15.8µM*, GLA spleen mod -9.1%, GLA inh pH 4.5 -3.8 and PNC assembly inh 36.7.
c1cnc2c(-c3nccc4c3[nH]c3ccccc34)cccc2c1 was read as ALDH1A1 block -4.4%, HPGD block -9.9%, GLA spleen mod -6.6% and GLA inh pH 4.5 1.3.
For CN1CCc2nc(SCc3ccc(C(C)(C)C)cc3)c(C#N)cc2C1 the results were ALOX12 inhib 0.4%, ALDH1A1 block 0.4%, HPGD block 28.2µM*, GLA spleen mod -1.8%, GLA inh pH 4.5 -2.9 and PNC assembly inh 92.8.
CC(NC(=O)CSC(=S)N(C)C)C12CC3CC(CC(C3)C1)C2 (stereo not drawn) was read as ALOX12 inhib 4.1%, ALDH1A1 block 12.6µM*, GLA spleen mod -13.2%, GLA inh pH 4.5 -6.0 and PNC assembly inh -4.8.
N#Cc1c(SCC(=O)OCc2ccccc2)nsc1SCC(=O)OCc1ccccc1 was read as ALOX12 inhib 6.0%, ALDH1A1 block -4.5%, HPGD block -7.1%, GLA spleen mod -4.5%, GLA inh pH 4.5 -18.9 and PNC assembly inh -100.5*.
For O=C(c1ccco1)N1CCN(C(=O)c2cccc3c2C(=O)N(C2CCCCC2)C3)CC1 the results were ALOX12 inhib 1.0%, ALDH1A1 block 10µM*, HPGD block -1.4%, GLA spleen mod -1.0%, GLA inh pH 4.5 10.0 and PNC assembly inh -4.8.
For Cc1ccc(S(=O)(=O)NCCSc2nnc(N)s2)cc1 the results were ALOX12 inhib 3.6%, ALDH1A1 block -14.5%, HPGD block -12.7%, GLA spleen mod 0.1%, GLA inh pH 4.5 -8.2 and PNC assembly inh -25.9.
`COc1ccc(Cc2noc(CN3CCN(Cc4cccc(Cl)c4)CC3)n2)cc1OC` gave ALDH1A1 block 8.91µM*, GLA spleen mod -13.3% and GLA inh pH 4.5 -2.4.
COc1ccc(S(=O)(=O)N(C)CC(=O)N2CCN(Cc3ccccc3)CC2)cc1C was read as ALOX12 inhib 3.2%, ALDH1A1 block 15.8µM*, HPGD block -15.3%, GLA spleen mod 5.8%, GLA inh pH 4.5 -6.7 and PNC assembly inh inconclusive.
Screening CCN(c1cccc(C)c1)S(=O)(=O)c1ccc(O)c(C(=O)O)c1 returned ALOX12 inhib -2.1%, ALDH1A1 block inconclusive and HPGD block inconclusive.
CCc1nnc(SCC(=O)NC2CCCCC2)nc1CC was read as ALOX12 inhib 0.2%, ALDH1A1 block inconclusive, HPGD block inconclusive, GLA spleen mod 2.7%, GLA inh pH 4.5 6.9 and PNC assembly inh 6.1.
For O=C(NNC(=O)c1ccncc1)Nc1ccc([N+](=O)[O-])cc1 the results were ALDH1A1 block inconclusive, GLA spleen mod -9.2% and GLA inh pH 4.5 6.2.
Cc1noc(C)c1-c1ccc2ncnc(NCc3cc(F)cc(F)c3)c2c1 was read as GLA spleen mod 3.4%.
For Cc1cccc(-n2nnnc2SCC(=O)NCCN2C(=O)CSC2=O)c1 the results were ALOX12 inhib -3.2%, ALDH1A1 block 20µM*, HPGD block -4.1%, GLA spleen mod 0.4%, GLA inh pH 4.5 -0.8 and PNC assembly inh 26.7.
COC(=O)Nc1ccc(S(=O)(=O)N2CCCCCC2)cc1 was read as ALOX12 inhib -2.1%, ALDH1A1 block 1.7%, HPGD block -18.6%, GLA spleen mod -2.6%, GLA inh pH 4.5 -2.6 and PNC assembly inh 98.6.
For CC1=NN(Cc2ccccc2)C(=O)C1C(c1ccc(Cl)cc1)C(C#N)C#N (stereo not drawn) the results were ALOX12 inhib -4.3%, ALDH1A1 block 25.1µM*, HPGD block 28.2µM*, GLA spleen mod -5.4%, GLA inh pH 4.5 3.4 and PNC assembly inh -14.4.
Screening CCOc1ccc(C(=O)NCCCn2ccnc2)cc1 returned ALOX12 inhib -1.2%, ALDH1A1 block 12.5%, HPGD block -1.8%, GLA spleen mod 4.6%, GLA inh pH 4.5 1.4 and PNC assembly inh -12.0.
For COc1cc(/C=C/C(=O)c2ccc(NS(=O)(=O)c3ccc(C)cc3)cc2)cc(OC)c1O the results were ALOX12 inhib -15.7%, ALDH1A1 block 22.4µM*, HPGD block -17.2%, GLA spleen mod -5.0%, GLA inh pH 4.5 -18.8 and PNC assembly inh 34.0.
Screening CCN1C(C)=C(C(=O)OC)C(c2ccccc2)N2C(=O)[C@](O)(C(=O)OC)CC(C(C)=O)=C12 (stereo partly drawn) returned ALDH1A1 block -1.4%[13.5 µM] and GLA spleen mod 12.4%[17.5 µM].
For COc1ccc(C(=O)N2CCN(c3nnnn3-c3ccccc3)CC2)cc1OC the results were ALOX12 inhib 1.4%, ALDH1A1 block 15.8µM*, HPGD block -1.4%, GLA spleen mod 7.6%, GLA inh pH 4.5 5.1 and PNC assembly inh 10.8.
For CC(C)(C)Cn1c(=O)[nH]c(=O)c2cc([N+](=O)[O-])cnc21 the results were ALOX12 inhib -3.4%, ALDH1A1 block -0.8%, HPGD block -17.9%, GLA spleen mod -6.8%, GLA inh pH 4.5 5.8 and PNC assembly inh -113.8*.

High-throughput results deposited in PubChem BioAssay by National Center for Advancing Translational Sciences (NCATS).
